The target of test [1] is Mast/stem cell growth factor receptor Kit (Homo sapiens) (UniProt P10721). Conditions: at 1 µM.
Test [2] concerns Mast/stem cell growth factor receptor Kit (Homo sapiens), P10721 [D816V]. Conditions: at 0.1 µM.
Test [3] shares this test system. As to conditions: at 1 µM.
In test [4] the test system is Mast/stem cell growth factor receptor Kit (Homo sapiens), P10721 [T670I]. As to conditions: at 0.1 µM.
Test [5] has the same test system. Conditions: at 1 µM.
Test [6] concerns Mast/stem cell growth factor receptor Kit (Homo sapiens), P10721 [V560G]. Conditions: at 0.1 µM.
Sequence of Mast/stem cell growth factor receptor Kit (Homo sapiens), P10721 [V560G] (P10721 whole entry V560G): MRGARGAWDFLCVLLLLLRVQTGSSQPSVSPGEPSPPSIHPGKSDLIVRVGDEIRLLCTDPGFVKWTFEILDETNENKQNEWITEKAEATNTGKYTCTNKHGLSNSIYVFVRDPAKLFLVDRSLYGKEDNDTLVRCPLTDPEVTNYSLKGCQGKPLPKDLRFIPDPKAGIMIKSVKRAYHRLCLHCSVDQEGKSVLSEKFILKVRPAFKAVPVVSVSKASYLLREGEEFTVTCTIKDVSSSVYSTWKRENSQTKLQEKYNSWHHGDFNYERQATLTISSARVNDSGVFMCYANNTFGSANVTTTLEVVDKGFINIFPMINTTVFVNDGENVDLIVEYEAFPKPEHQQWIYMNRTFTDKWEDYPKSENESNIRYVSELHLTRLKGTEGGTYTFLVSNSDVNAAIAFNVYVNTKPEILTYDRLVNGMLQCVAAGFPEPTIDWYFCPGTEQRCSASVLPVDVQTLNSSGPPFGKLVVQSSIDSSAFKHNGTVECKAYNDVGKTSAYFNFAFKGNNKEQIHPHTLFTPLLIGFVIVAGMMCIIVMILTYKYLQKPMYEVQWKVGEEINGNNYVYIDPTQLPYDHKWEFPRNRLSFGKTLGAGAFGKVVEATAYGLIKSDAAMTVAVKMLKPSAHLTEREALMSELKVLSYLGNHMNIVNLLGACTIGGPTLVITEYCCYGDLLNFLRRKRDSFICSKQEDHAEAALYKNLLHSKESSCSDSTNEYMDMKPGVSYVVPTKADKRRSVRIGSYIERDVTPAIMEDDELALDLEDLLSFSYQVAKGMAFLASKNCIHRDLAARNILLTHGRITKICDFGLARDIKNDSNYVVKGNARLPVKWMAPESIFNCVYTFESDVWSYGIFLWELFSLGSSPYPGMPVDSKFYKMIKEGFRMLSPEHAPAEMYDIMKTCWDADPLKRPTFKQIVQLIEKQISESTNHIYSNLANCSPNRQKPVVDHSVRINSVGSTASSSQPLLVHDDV
The test system is the same in test [7]. As to conditions: at 1 µM.
Test [8] deals with Tyrosine-protein kinase Lck (Homo sapiens) (UniProt P06239). As to conditions: at 0.1 µM.
Sequence of Tyrosine-protein kinase Lck (Homo sapiens) (P06239 2-509 limits assumed): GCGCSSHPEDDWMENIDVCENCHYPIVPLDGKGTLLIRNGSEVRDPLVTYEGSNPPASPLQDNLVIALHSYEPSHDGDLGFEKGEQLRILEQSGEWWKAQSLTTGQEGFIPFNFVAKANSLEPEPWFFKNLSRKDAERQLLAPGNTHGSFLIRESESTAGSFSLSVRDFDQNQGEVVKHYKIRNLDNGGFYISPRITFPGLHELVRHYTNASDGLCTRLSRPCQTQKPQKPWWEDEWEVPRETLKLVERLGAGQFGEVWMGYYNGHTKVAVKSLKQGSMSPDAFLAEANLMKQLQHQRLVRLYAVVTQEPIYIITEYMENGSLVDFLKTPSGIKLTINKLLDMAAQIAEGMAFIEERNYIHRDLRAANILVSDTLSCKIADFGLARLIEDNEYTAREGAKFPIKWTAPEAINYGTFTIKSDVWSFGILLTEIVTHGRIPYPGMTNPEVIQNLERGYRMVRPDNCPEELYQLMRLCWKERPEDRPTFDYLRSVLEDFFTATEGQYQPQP
The target is the same in test [9]. As to conditions: at 1 µM.
The target of test [10] is Leukocyte tyrosine kinase receptor (Homo sapiens) (UniProt P29376). As to conditions: at 0.1 µM.
Sequence of Leukocyte tyrosine kinase receptor (Homo sapiens) (P29376 whole entry): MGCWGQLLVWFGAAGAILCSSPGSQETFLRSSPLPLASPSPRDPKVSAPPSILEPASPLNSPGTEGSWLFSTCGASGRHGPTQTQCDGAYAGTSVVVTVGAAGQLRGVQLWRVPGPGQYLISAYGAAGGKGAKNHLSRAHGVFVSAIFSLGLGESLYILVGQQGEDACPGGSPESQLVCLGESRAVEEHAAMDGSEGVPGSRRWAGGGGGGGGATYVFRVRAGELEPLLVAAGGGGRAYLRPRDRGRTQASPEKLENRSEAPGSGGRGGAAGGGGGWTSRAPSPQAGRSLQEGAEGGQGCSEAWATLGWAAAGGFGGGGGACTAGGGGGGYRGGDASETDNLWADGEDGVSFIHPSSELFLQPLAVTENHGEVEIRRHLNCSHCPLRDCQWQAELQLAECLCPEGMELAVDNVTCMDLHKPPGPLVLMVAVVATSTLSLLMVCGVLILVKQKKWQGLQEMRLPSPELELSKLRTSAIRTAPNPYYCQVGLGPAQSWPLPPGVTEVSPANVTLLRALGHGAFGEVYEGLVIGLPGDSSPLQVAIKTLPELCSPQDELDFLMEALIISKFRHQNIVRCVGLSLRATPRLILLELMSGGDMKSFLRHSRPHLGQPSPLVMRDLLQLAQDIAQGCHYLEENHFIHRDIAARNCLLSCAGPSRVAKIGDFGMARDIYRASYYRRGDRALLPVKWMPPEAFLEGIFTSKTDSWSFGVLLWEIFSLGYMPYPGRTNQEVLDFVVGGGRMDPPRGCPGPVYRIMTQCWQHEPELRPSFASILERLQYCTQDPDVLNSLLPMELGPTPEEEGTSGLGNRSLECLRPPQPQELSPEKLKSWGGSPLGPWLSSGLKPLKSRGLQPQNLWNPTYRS
Test [11] shares this target. As to conditions: at 1 µM.
The target in test [12] is Tyrosine-protein kinase Lyn (Homo sapiens) (UniProt P07948). Conditions: at 0.1 µM.
Sequence of Tyrosine-protein kinase Lyn (Homo sapiens) (P07948 2-512 limits assumed): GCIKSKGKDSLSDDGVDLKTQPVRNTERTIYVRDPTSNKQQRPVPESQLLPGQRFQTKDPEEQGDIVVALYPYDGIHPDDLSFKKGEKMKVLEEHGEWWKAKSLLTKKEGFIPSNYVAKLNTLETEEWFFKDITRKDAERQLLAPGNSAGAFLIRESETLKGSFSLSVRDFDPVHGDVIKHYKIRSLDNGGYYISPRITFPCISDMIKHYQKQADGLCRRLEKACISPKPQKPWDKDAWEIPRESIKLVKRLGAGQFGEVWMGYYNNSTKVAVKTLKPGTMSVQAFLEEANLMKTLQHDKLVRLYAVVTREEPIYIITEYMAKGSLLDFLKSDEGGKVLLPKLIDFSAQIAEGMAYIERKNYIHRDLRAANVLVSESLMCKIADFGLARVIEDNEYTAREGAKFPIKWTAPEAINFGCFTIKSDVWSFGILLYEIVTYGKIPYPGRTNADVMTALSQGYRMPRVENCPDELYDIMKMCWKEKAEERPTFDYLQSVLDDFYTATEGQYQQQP
Test [13] has the same target. Conditions: at 1 µM.
The target is the same in test [14]. As to conditions: at 0.1 µM. The source holds these as a separate data set.
The target is the same in test [15]. Conditions: at 1 µM. This is another data set of the same source.
Test [16] concerns the target T1, Tyrosine-protein kinase Mer (Homo sapiens) (UniProt Q12866).
T1 sequence (whole entry): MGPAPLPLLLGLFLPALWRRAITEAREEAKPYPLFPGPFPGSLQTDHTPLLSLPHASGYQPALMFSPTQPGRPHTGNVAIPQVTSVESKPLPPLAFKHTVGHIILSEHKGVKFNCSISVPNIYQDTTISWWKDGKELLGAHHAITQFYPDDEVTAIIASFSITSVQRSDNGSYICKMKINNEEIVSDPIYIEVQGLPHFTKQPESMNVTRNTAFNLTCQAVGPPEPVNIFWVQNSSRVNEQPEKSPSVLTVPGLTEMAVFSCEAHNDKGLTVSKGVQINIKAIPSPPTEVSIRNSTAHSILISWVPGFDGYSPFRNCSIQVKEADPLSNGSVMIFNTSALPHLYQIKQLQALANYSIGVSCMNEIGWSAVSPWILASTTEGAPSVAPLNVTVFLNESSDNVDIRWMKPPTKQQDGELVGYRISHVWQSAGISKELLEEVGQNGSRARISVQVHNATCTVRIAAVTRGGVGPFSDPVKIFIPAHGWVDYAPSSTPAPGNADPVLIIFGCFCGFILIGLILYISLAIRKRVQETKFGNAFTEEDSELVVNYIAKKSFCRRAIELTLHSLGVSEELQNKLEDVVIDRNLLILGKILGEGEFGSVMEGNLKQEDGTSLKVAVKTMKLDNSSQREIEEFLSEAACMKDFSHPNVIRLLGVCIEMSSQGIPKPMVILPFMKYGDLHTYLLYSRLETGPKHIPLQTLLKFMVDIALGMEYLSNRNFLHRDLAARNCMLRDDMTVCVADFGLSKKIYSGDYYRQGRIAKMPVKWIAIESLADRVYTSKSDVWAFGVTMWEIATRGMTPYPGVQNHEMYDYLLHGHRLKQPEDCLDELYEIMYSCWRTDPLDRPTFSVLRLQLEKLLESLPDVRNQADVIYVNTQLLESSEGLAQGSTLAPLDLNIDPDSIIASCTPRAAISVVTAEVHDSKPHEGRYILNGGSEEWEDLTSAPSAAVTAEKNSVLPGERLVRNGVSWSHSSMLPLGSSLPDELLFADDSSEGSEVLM
As to conditions: at 0.1 µM.

Test [17] concerns the target T1, Tyrosine-protein kinase Mer (Homo sapiens). As to conditions: at 1 µM.
Test [18] addresses Hepatocyte growth factor receptor (Homo sapiens) (UniProt P08581). Conditions: at 0.1 µM.
For test [19] the target is unchanged. Conditions: at 1 µM.
In test [20] the target is T2, Muscle, skeletal receptor tyrosine-protein kinase (Homo sapiens) (UniProt O15146).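 Also: values are mean inhibition of MuSK from the GSK PKIS kinase screening panel.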
T2 sequence (whole entry): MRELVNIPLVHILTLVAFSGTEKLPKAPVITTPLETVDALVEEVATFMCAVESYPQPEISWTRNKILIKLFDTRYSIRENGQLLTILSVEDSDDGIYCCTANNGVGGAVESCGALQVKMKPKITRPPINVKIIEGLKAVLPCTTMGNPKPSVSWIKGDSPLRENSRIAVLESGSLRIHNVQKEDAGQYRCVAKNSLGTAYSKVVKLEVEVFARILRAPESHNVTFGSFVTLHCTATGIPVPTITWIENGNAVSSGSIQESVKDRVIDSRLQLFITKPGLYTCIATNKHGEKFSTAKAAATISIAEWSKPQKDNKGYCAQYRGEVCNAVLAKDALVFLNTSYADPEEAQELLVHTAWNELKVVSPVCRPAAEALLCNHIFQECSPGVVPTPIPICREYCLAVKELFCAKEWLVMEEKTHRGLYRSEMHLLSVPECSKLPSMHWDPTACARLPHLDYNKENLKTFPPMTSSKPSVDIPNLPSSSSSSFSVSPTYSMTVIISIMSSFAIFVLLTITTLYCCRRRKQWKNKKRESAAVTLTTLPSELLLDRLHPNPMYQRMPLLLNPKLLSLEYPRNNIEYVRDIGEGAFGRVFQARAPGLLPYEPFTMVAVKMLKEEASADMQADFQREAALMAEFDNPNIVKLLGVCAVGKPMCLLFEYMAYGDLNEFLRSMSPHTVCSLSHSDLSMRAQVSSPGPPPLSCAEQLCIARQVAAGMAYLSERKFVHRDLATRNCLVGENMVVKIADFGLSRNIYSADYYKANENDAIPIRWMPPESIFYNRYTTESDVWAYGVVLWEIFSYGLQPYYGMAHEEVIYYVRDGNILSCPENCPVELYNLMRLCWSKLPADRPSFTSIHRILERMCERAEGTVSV
Conditions: at 0.1 µM.

SMILES strings stand for the structures.

Sequence of Mast/stem cell growth factor receptor Kit (Homo sapiens), P10721 [T670I] (P10721 whole entry T670I): as the sequence (P10721 whole entry V560G) above, with G560V, T670I counted along it
Sequence of Mast/stem cell growth factor receptor Kit (Homo sapiens), P10721 [D816V] (P10721 whole entry D816V): as the sequence (P10721 whole entry V560G) above, with G560V, D816V counted along it
Sequence of Mast/stem cell growth factor receptor Kit (Homo sapiens) (P10721 whole entry): as the sequence (P10721 whole entry V560G) above, with G560V counted along it
Sequence of Hepatocyte growth factor receptor (Homo sapiens) (P08581 whole entry): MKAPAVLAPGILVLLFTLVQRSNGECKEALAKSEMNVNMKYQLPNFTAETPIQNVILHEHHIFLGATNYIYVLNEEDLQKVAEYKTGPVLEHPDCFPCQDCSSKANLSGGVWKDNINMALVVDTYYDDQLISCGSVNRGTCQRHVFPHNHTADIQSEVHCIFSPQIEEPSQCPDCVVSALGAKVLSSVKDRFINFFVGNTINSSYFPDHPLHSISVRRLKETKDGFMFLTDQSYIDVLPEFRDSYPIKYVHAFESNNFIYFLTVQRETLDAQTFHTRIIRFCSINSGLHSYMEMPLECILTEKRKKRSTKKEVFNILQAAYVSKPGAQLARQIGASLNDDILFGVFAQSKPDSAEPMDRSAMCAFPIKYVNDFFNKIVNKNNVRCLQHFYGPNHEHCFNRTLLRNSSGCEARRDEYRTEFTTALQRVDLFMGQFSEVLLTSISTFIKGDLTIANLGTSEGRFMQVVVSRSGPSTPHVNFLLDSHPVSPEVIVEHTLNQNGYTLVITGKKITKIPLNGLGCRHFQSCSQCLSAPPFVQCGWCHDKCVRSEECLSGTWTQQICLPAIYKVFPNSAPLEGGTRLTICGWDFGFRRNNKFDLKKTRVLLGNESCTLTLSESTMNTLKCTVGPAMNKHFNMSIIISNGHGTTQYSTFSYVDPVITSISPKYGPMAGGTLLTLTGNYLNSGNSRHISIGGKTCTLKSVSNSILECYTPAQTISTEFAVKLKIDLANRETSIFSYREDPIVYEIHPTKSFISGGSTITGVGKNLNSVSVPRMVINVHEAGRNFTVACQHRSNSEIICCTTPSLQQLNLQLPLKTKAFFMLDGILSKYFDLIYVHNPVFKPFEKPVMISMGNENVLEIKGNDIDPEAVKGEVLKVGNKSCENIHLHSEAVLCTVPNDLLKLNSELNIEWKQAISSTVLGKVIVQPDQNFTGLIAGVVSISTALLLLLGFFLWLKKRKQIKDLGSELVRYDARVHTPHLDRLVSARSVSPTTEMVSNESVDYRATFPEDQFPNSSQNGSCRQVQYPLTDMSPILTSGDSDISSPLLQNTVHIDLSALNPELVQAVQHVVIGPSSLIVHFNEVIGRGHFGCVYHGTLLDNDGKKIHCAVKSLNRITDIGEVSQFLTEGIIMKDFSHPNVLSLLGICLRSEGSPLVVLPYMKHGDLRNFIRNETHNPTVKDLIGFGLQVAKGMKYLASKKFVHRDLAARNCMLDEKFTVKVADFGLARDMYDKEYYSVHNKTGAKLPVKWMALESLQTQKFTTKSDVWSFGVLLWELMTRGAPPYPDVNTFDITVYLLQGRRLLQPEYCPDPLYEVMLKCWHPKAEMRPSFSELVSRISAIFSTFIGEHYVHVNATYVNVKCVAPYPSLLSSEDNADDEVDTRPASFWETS

For the molecule `COc1cc2ncn(-c3cc(OCc4ccccc4C(F)(F)F)c(C(=O)N(C)C)s3)c2cc1OC`, the inhibition in test [1] was 3.36%; in test [2] it was 0.31%; in test [3] it was 3.99%; in test [4] it was -0.65%; in [5] it was 1.38%; in [6], -2.81%. The inhibition in test [7] was 1.25%; in [8] it was 2.04%; in test [9] it was 11.2%; in [10], 1.37%; in test [11], 1.07%; in test [12], 0.76%. Also, the inhibition in test [13] amounted to 10.9%; in test [14], 0.93%; in test [15], 8.58%; in test [16], 1.59%; in test [17], 2.36%; in test [18], 1.4%. In addition, the inhibition in test [19] was -4.49%; in test [20], -0.19%.

In the case of `Fc1ccc(-c2cc(-c3c[nH]nc3-c3ccccn3)ccn2)cc1`, the inhibition in test [1] was 6.81%; in test [2], 1.94%; in test [3], 4.27%; in [4] it was 4.29%; in test [5], 8.03%; in test [6] it was -3.44%. The inhibition worked out at 1.08% in test [7]; 1.94% in [8]; 2.35% in test [9]; 4.6% in [10]; 5.88% in test [11]; 6.32% in test [12]. Besides, the inhibition was found to be 8.49% in test [13]; 5.14% in test [14]; 7.44% in test [15]; 1.96% in test [16]; 2% in test [17]; 6.72% in test [18]. In addition, the inhibition in test [19] was 8.44%; in [20] it was 2.06%.

Turning to `CN(C)CCOc1ccc(-c2nc(-c3ccncc3)c(-c3ccc4c(c3)CC/C4=N\O)[nH]2)cc1`, the inhibition was determined as 5.36% in test [1]; 1.54% in test [2]; 6.73% in test [3]; 3.27% in test [4]; 9.66% in [5]; 1.4% in test [6]. Also, the inhibition was 5.96% in [7]; 2.08% in test [8]; 13.5% in test [9]; 2.54% in [10]; 8.56% in test [11]; 6.26% in test [12]. Further, the inhibition in test [13] came out at 8.56%; in test [14], 2.81%; in test [15] it was 6.8%; in test [16] it was 0.89%; in [17], 4.76%; in test [18], 3.76%. The inhibition stood at 13.3% in test [19] and 2.95% in test [20].

With `CCn1c(-c2nonc2N)nc2cnc(Oc3cccc(NC(=O)c4ccc(N(C)C)cc4)c3)cc21`, the inhibition in [1] is 1.33%; in [2], 0.14%; in test [3], -1.44%; in test [4], 0.35%; in [5], -0.9%; in test [6], -2.78%. Moreover, the inhibition in test [7] was 2.28%; in [8], -0.65%; in test [9], 1.33%; in test [10], 1.6%; in test [11], 0.1%; in test [12] it was 1.48%. The inhibition was 1.6% in test [13]; 0.82% in [14]; 1.31% in [15]; 0.23% in test [16]; 0.04% in [17]; -1.57% in test [18]. Besides, the inhibition is -4.37% in test [19] and 2.84% in test [20].

With `CCCN(CCS(C)(=O)=O)Cc1ccc(-c2ccc3ncnc(Nc4ccc(OCc5cccc(F)c5)c(Cl)c4)c3c2)o1`, the inhibition came out at 4.79% in [1]; 1.86% in test [2]; 4.14% in test [3]; 2.58% in test [4]; 3.62% in [5]; 1.8% in test [6]. Besides, the inhibition is 3.3% in test [7]; 2.06% in test [8]; 5.97% in test [9]; 2.12% in [10]; 5.18% in [11]; 4.64% in test [12]. For the same molecule, the inhibition in test [13] stood at 7.93%; in [14], 2.71%; in test [15], 6.38%; in test [16], 4.13%; in test [17] it was 7.18%; in [18], 2.91%. Also, the results for the inhibition in test [19] and in test [20] were 5.26% and 3.54%, respectively.

For the molecule `CCn1c(-c2nonc2N)nc2ccccc21`, the inhibition was 4.28% in test [1]; 1.78% in [2]; -1.08% in [3]; 2.82% in [4]; 0.55% in test [5]; 1.72% in test [6]. The inhibition in test [7] stood at 1.6%; in [8], 0.68%; in test [9], 3.03%; in test [10], 5.66%; in test [11], 1.66%; in test [12] it was 3.33%. In addition, the inhibition was 2.16% in test [13]; 2.02% in [14]; 0.98% in test [15]; -0.11% in [16]; 1.81% in test [17]; 5.36% in test [18]. Further, the inhibition in [19] was determined as 2.36%; in test [20], 3.36%.
